Sampled rows, rich in hits. Any-hit rate of the full collection: about 0.5%.
phage Ecoli inh = E. coli growth loss with phage present | growth absorbance | inhibition, % at 11.9 µM | hit rate 0.26% among 360,000 | AID 651602; in the data active = inhibition above about 11%
AddAB inh = less growth of phage-infected E. coli with AddAB; E. coli expressing H. pylori AddAB, absorbance growth; inhibition, % at 11.9 µM; hit rate 0.29% among 330,000; AID 435030; in the data active = inhibition above about 12%;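 also: 0% = vehicle wells of infected cells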
E coli growth-1 = counter-screen for AddAB inhibitors: E. coli growth inhibition | E. coli V3065 growth, OD600 absorbance, 18 h | inhibition, % at 11.9 µM | hit rate 0.27% among 330,000;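 active = inhibition above the campaign's mean inhibition across all tested compounds plus 3 SD, cut at about 9.9% in these data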;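 also: uninfected addAB+ strain grown without phage in ampicillin broth; 0% = DMSO wells and 100% = ciprofloxacin 0.95 µg/ml wells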
E coli growth-2 = blocks Escherichia coli growth; OD600 absorbance (test concentration not listed); hit rate 0.21% among 330,000; AID 1053175; OD600, 23 h; active compounds read low;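 active = OD600 absorbance below the run mean of sample wells minus 3.6 SD, in any replicate, cut at about 0.56 in these data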
Tat export inh = E. coli Tat transport inhibition; E. coli MC4100 TorA-mCherry Tat export, fluorescence; inhibition, % at 10 µM; hit rate 0.036% among 340,000;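 active = mean replicate inhibition at least 50% and at least half of replicates individually reaching 50%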;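 also: exported cargo escapes ClpAP degradation while cytoplasmic cargo is degraded and loses fluorescence; 0% = median of neutral control wells and 100% = median of NaSCN control wells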
AddAB confirm = confirmation screen: growth loss of phage-infected E. coli expressing H. pylori AddAB | shares compounds with AddAB inh | E. coli V3065 expressing H. pylori AddAB, T4 phage, OD; T4 phage with gene 2 nonsense mutations | inhibition, % at 11.9 µM | hit rate 64% among 880 | AID 488942;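 active = mean inhibition above a set limit taken from the earlier primary screen, cut at about 13% in these data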;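 also: higher means less bacterial growth since AddAB block lets phage replicate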
RecBCD counter = reduces growth of phage-infected RecBCD+ E. coli, AddAB inhibitor counter-screen. inhibition, % at 11.9 µM. E. coli V66 + mutant T4 phage, OD growth. shares compounds with AddAB inh. hit rate 73% among 880;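 active = mean inhibition above the mean of solvent-only control wells plus 3 SD, cut at about 4% in these data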;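 also: optical density read after an 18 h incubation at 37 °C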
Bact viability = counter-screen for AddAB inhibitors: inhibitors of bacterial viability | absorbance (AddAB counterscreen) | inhibition, % at 11.9 µM | shares compounds with AddAB inh | hit rate 35% among 880; in the data active = inhibition above about 25%
RecBCD conf = confirmation: growth loss of phage-infected RecBCD+ E. coli (RecBCD inhibitor screen) | shares compounds with phage Ecoli inh | E. coli V66 + T4 2- phage, growth OD | inhibition, % at 11.9 µM | hit rate 45% among 890 | AID 651982;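 active = mean inhibition over triplicates exceeding the hit threshold derived in the original primary screen, cut at about 11% in these data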
Ecoli viability = bacterial viability inhibition counter-screen for RecBCD; shares compounds with phage Ecoli inh; E. coli viability, absorbance (OD) growth; inhibition, % at 11.9 µM; hit rate 29% among 890; in the data active = inhibition above about 20%;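 also: E. coli strain V66 grown with compound alone and no phage infection; 0% = bacteria with DMSO vehicle only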
AddAB phage OD = growth loss of phage-infected AddAB E. coli, RecBCD counter-screen; shares compounds with phage Ecoli inh; E. coli expressing H. pylori AddAB + T4 phage, OD growth; gene 2 mutant T4, recBCD-deleted host; inhibition, % at 11.9 µM; hit rate 45% among 890;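 active = mean inhibition above the solvent-only control wells' mean plus 3 SD, cut at about 22% in these data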;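 also: higher means less bacterial growth from phage killing when AddAB is blocked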
Starred values were filed as active, the others as inactive; nt = not tested or not shown.

SMILES | phage Ecoli inh | AddAB inh | E coli growth-1 | E coli growth-2 | Tat export inh | AddAB confirm | RecBCD counter | Bact viability | RecBCD conf | Ecoli viability | AddAB phage OD
COC(=O)N/N=C/c1ccc([N+](=O)[O-])o1 | 19* | 97* | 79* | nt | 2 | 99* | 21* | 67* | 13* | 18 | 103*
COc1ccc(-c2oc3ccccc3c(=O)c2OCC(=O)O)cc1 | 3 | 1 | -2 | 0.68 | -3 | nt | nt | nt | nt | nt | nt
CN1CCC(=O)N(C(CO)c2ccccc2)CC1 (stereo not drawn) | nt | nt | nt | 0.7 | nt | nt | nt | nt | nt | nt | nt
CCc1ccc(C(C)NC(=S)NC2CCCCC2)cc1 (stereo not drawn) | nt | nt | nt | 0.7 | 10 | nt | nt | nt | nt | nt | nt
O=[N+]([O-])c1ccc(C=Nn2c(CO)nc3ccccc32)s1 | nt | nt | nt | 0.71 | nt | nt | nt | nt | nt | nt | nt
CCn1cc(C(=O)O)c(=O)c2cc(F)c(N3CCN(C(=S)Nc4ccccc4OC)CC3)cc21 | 100* | 98* | 99* | 0.073* | 24 | 98* | 99* | 99* | 102* | 103* | 102*
COc1ccc(/C=C2\SC(=O)N(CC(=O)NNC(=O)c3ccccc3O)C2=O)cc1 | 15* | 17* | 10* | 0.71 | 0 | 11 | 10* | 10 | 2 | 3 | 1
O=C(NC(=Cc1cccnc1)C(=O)N1CCOCC1)c1ccccc1 | nt | nt | nt | 0.7 | nt | nt | nt | nt | nt | nt | nt
C=CCNC(=O)c1cn(CC)c2cc(N3CCN(C(=O)c4ccco4)CC3)c(F)cc2c1=O | 25* | 99* | 99* | 0.057* | 14 | 99* | 19* | 101* | 12* | 15 | 100*
C#CCOCCOCCOCCNc1nc(N2CCN(C(=O)Cn3cc(CCCN=C(N)N)nn3)CC2)nc(N2CCN(C(=O)C(C(C)O)n3cc(CCCCN)nn3)CC2)n1 (stereo not drawn) | nt | nt | nt | 0.67 | nt | nt | nt | nt | nt | nt | nt
CC1C(=O)OC2CC34C5CC(C(C)(C)C)[C@]36C(OC(=O)C6O)O[C@@]4(C(=O)O5)[C@]21O (stereo partly drawn) | nt | nt | nt | 0.64 | nt | nt | nt | nt | nt | nt | nt
O=C(CSc1ccc(-c2ccccn2)nn1)c1ccccc1 | 14* | 13* | 12* | 0.6 | 1 | 10 | 11* | 10 | 8 | 7 | 24*
CC=CC(=O)Nc1cccc(C2=NOC3(C2)CC(C(N)=O)N(C(=O)COc2ccc(Cl)cc2)C3)c1 (stereo not drawn) | nt | nt | nt | 0.67 | nt | nt | nt | nt | nt | nt | nt
O=C(Nc1cc(Cl)ccc1-n1cncn1)c1ccc([N+](=O)[O-])o1 | 16* | 99* | 32* | 0.58 | -7 | 92* | 12* | 57* | 9 | 12 | 98*
CCCCNC(=O)c1cn(CC)c2cc(N3CCN(C)CC3)c(F)cc2c1=O | 97* | 100* | 98* | 0.071* | nt | 98* | 100* | 99* | 103* | 104* | 104*
O=C1C2CCCN2C(c2ccccc2)N1c1cccc(Cl)c1 (stereo not drawn) | 2 | 119* | 1 | 0.65 | 2 | -3 | 0 | -3 | nt | nt | nt
O=C(O)CN1C(=O)/C(=C\c2cc(Br)ccc2OCc2ccc(Cl)cc2)SC1=S | 2 | nt | nt | 0.64 | 18 | nt | nt | nt | nt | nt | nt
O=C(Nc1ccc([N+](=O)[O-])cc1Cl)c1cccc([N+](=O)[O-])c1 | 0 | nt | nt | nt | nt | nt | nt | nt | nt | nt | nt
CC1CN(C(C)CO)C(=O)c2cccc(NS(=O)(=O)c3cn(C)cn3)c2OC1CN(C)CC1CCCCC1 (stereo not drawn) | nt | nt | nt | 0.68 | nt | nt | nt | nt | nt | nt | nt
